Screening results: PubChem BioAssay, several laboratories
Mtb bLac sens – beta-lactam sensitization of Mtb H37Rv, H37Rv. AID 434955, 2010. inhibition, % at 25 µM. M. tuberculosis H37Rv growth with meropenem, percent inhibition. actives 0.27% (n = 330,000); call rule not given here;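 further: growth measured after seven days incubation then overnight dye step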
Sa RN4220 lethal – growth inhibition of S. aureus RN4220, primary screen, OD600 | 16 h | inhibition, % (test concentration not listed) | actives 0.33% (n = 330,000) | AID 1259311, 2017; in the data active means inhibition above about 85%
Sa ugtP lethal – growth inhibition of ugtP-null S. aureus, primary screen, RN4220 ugtP deletion, OD600. 16 h. actives 0.54% (n = 330,000). AID 1259309, 2017. growth inhibition, % (test concentration not listed); in the data active means growth inhibition above about 68%
Mtb hypoxia rep – PubChem AID 1159583; M. tuberculosis hypoxia-regulated fluorescent reporter, fluorescence; fluorescence inhibition, % (test concentration not listed); actives 0.1% (n = 300,000); in the data active means fluorescence inhibition mostly above about 23%, no sharp cut-off; inactive means mostly below about 17%
PriA SSB inh – inhibitors of Klebsiella pneumoniae PriA binding to SSB C-terminal tail, primary screen, biochemical, AlphaScreen | inhibition, % at 33 µM | PriA–SSB C-terminal tail interaction (Klebsiella pneumoniae) | AlphaScreen SSBct-PriA binding, biotinylated peptide | actives 0.6% (n = 430,000) | AID 1272365, 2023; in the data active means inhibition mostly above about 37%, no sharp cut-off; inactive means mostly below about 20%
Large screens that a line does not name were inactive. Shown are actives, neighbours in structure and some others; about 1% of the full set was active somewhere.

C=CCn1cc(C=NNc2nc3ccccc3[nH]2)c2ccccc21	PriA SSB inh 61.4 (no result: Mtb bLac sens)
N#CC(=Cc1ccc(O)c([N+](=O)[O-])c1)c1nc2ccccc2s1	Sa RN4220 lethal 96.2, Sa ugtP lethal 96.5 (not shown: Mtb bLac sens, Mtb hypoxia rep, PriA SSB inh)
Cc1ccc2nc(-c3cccc(NS(C)(=O)=O)c3)cc(-c3ccccc3)c2c1	Sa ugtP lethal 94.1
COc1ccccc1C1CCN(C(=O)c2ccccc2)CC1	none
O=C1NC(=S)SC1=Cc1ccc(N(CCCl)CCCl)cc1	Sa RN4220 lethal 87.3 (no result: Mtb bLac sens)
CC(C)(C)c1ccc(-c2nnc3sc(-c4cnccn4)nn23)cc1	PriA SSB inh 51.0 (no result: Mtb bLac sens, Sa RN4220 lethal, Sa ugtP lethal, Mtb hypoxia rep)
O=C(NCCn1ncc2c(=O)n(Cc3cccc(F)c3)cnc21)c1ccc2ccccc2c1	none (no result: Mtb bLac sens, Sa RN4220 lethal, Sa ugtP lethal, Mtb hypoxia rep)
COc1ccc(SCC2CCN(C(=O)c3cccc4ccccc34)CC2)cc1	none (no result: Mtb bLac sens, Sa RN4220 lethal, Sa ugtP lethal, Mtb hypoxia rep)
Cc1nn(-c2ccccc2)c(C)c1C=NNc1nc2ccccc2[nH]1	PriA SSB inh 56.0 (no result: Mtb bLac sens)
Cc1onc(-c2c(Cl)cccc2Cl)c1C(=O)N[C@@H]1C(=O)N2[C@@H]1SC(C)(C)[C@@H]2C(=O)O	none
CN(C(=O)CSc1nc(-c2ccccc2)cn1N)C(c1ccccc1)c1ccccc1	PriA SSB inh 50.0
CCCCCCCCCn1ccc(=N)cc1	Sa ugtP lethal 100.1
CCCCCCCn1ccc(=N)cc1	none (no result: Mtb hypoxia rep)
Cn1c(SCc2ccc(Cl)cc2Cl)nc(C(F)(F)F)cc1=O	none
Cc1cc(NC(=O)C2CCCN(c3cc(-n4cncn4)ncn3)C2)no1 (stereo not given)	none (no result: Mtb bLac sens, Sa RN4220 lethal, Sa ugtP lethal, Mtb hypoxia rep)
COC(=O)c1c(NC(C)=O)sc2c1CCN(C(C)=O)C2	none (no result: Mtb bLac sens, Sa RN4220 lethal, Sa ugtP lethal, Mtb hypoxia rep)
O=C(NNc1c2ccccc2nc2ccccc12)c1cccc(O)c1	none
O=c1[nH]nc(C2CC2)c2cnn(-c3cccc(Cl)c3)c12	none (no result: Mtb bLac sens, Sa RN4220 lethal, Sa ugtP lethal, Mtb hypoxia rep)
Nc1ccccc1Nc1cccc(C(F)(F)F)c1	PriA SSB inh 42.9
N#CC1(Nc2ccccc2)C(=O)Nc2ccccc21 (stereo not given)	Mtb hypoxia rep 55.8
Fc1cccc(CON=Cc2c(-c3ccccc3)nc3ccc(Cl)cn23)c1	Mtb hypoxia rep 37.6 (no result: Mtb bLac sens)
CS(=O)(=O)N1CCN(c2cnnc(N3CCCC3)c2)CC1	none (no result: Mtb bLac sens, Sa RN4220 lethal, Sa ugtP lethal, Mtb hypoxia rep)
Cc1cccc(N=C2NN=C(c3ccccc3F)CS2)c1C	PriA SSB inh 44.0
COc1ccc(SCC2CCN(C(=O)c3cccc(N(C)C)c3)CC2)cc1	PriA SSB inh 42.0 (no result: Mtb bLac sens, Sa RN4220 lethal, Sa ugtP lethal, Mtb hypoxia rep)
CCc1ccccc1NCC(=O)Nc1ccc(Cl)c(C(F)(F)F)c1	Sa ugtP lethal 89.5
Cc1ccn2c(C=NOCc3cccc(F)c3)c(-c3ccc(Cl)cc3)nc2c1	none (no result: Mtb bLac sens, Mtb hypoxia rep)
Cc1onc(-c2ccccc2Cl)c1C(=O)NC1C(=O)N2C1SC(C)(C)C2C(=O)O (stereo not given)	Sa RN4220 lethal 98.6, Sa ugtP lethal 100.0 (no result: Mtb bLac sens, PriA SSB inh)
CCCNC(=O)CCCCn1c(=O)c2ccccc2n(CC(=O)Nc2cccc(C)c2)c1=O	none (no result: Mtb bLac sens, Sa RN4220 lethal, Sa ugtP lethal, Mtb hypoxia rep)
CCn1ccc(C(=O)Nc2nc(-c3ccc(Cl)s3)cs2)n1	none (no result: Mtb bLac sens, Sa RN4220 lethal, Sa ugtP lethal, Mtb hypoxia rep)
O=C1NC(=S)SC1=Cc1ccc(F)cc1	Sa RN4220 lethal 90.1, Sa ugtP lethal 92.2 (no result: Mtb bLac sens)
O=C(COC(=O)c1cc(Cl)nc(Cl)c1)NCCc1ccc(F)cc1	Mtb hypoxia rep 25.5
Cc1cc(C(O)CCNC(=O)C(=O)NCc2ccc3c(c2)OCO3)c(C)o1 (stereo not given)	none (no result: Mtb bLac sens, Sa RN4220 lethal, Sa ugtP lethal, Mtb hypoxia rep)
CC(C)(C)C(=O)Nc1ccc2c(c1)OCCOCCOc1cc(NC(=O)C(C)(C)C)ccc1OCCOCCO2	Mtb hypoxia rep 35.8
COCC(=O)N[C@H]1CCN(c2nccs2)C1	none (no result: Mtb bLac sens, Sa RN4220 lethal, Sa ugtP lethal, Mtb hypoxia rep)
CC(C)=CCc1c(O)cc2c(=O)c3ccc(O)cc3oc2c1O	none (no result: Mtb hypoxia rep)
N#C/C(=C\c1ccc(O)c([N+](=O)[O-])c1)c1nc2ccccc2s1	none (no result: Mtb bLac sens, Sa RN4220 lethal, Sa ugtP lethal, Mtb hypoxia rep)
